Experimental data taken from PubChem BioAssay (NCATS).
Results filed as inconclusive are left out. Activity calls are given as the source filed them. Unless noted, calls come from the whole dose curve; as a rule, active = well fitted curve in the direction sought with a large enough effect; inconclusive = small, poorly fitted or top-dose-only effect, or another doubt; inactive = no such curve, though single readings can be large; an effect the other way counts as inactive or inconclusive.

Experiments:
[1] = S16 Schwann cell PMP22 intronic element beta-lactamase assay (AID 624044; calls by dose curve;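 note: 0% = DMSO and -100% = potassium clavulanate positive control; nearly all actives have a fitted effect of over 15% in size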); details: S16 rat Schwann cells, PMP22 element beta-lactamase FRET, 24 h; ratio activity, negative = inhibition: at 38.3 µM (top of the series) unless noted
In short: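 Beta-lactamase reporter under a PMP22 intronic regulatory element in stable S16 rat Schwann cells; 24 h compound exposure. 460 nm blue signal normalized between DMSO (0%) and potassium clavulanate, with 535 nm FRET tracking viability; curves classed by r2 and response.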

[2] = target: Luciferin 4-monooxygenase (Photinus pyralis) (UniProt P08659); assay: Biochemical firefly luciferase enzyme assay for NPC (AID 624030);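 note: purified P. pyralis luciferase at 10 nM with luciferin and ATP substrate; 0% = DMSO and -100% = full luciferase inhibition by PTC124 control; nearly all actives have a fitted effect of over 70% in size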; details: purified P. pyralis luciferase, luminescence, 5 min; series mostly up to 58.6 µM
In short: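 Counter-screen for direct inhibition of the luciferase enzyme by approved-drug library compounds, run at 10 nM enzyme in 50 mM Tris acetate (final). Luminescence was read within 5 min of enzyme-buffer addition and normalized to PTC124 versus DMSO (0%).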

[3] = S16 Schwann cell viability assay (CellTiter-Glo assay) (AID 624031); details: S16 rat Schwann cells viability, 24 h; series mostly up to 57.5 µM;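 note: cellular ATP luminescence as a viability measure; plate controls were DMSO-treated cells for no effect and cell-free wells for full effect; nearly all actives have a fitted effect of over 70% in size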
In short: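 Native S16 Schwann cells (rat), serum-containing medium, overnight attachment then 24 h drug exposure at 37 °C/5% CO2. CellTiter-Glo ATP signal; normalized to cell-free and vehicle wells.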

[4] = S16 Schwann cell PMP22 intronic element firefly luciferase assay (AID 624032); details: S16 rat Schwann cells, PMP22 element FLuc, 24 h; series mostly up to 57.5 µM;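 note: plate controls were DMSO for no effect and PTC124 positive control mean for full effect; nearly all actives have a fitted effect of over 30% in size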
In short: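 Rat S16 Schwann cells stably carrying a PMP22 intronic element-driven Fluc reporter were seeded overnight, then exposed to compounds for 24 h at 37 °C. Luminescence was normalized to PTC124 (positive control) and DMSO (0% activity).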

Luciferin 4-monooxygenase (Photinus pyralis), sequence (P08659 whole entry, looked up): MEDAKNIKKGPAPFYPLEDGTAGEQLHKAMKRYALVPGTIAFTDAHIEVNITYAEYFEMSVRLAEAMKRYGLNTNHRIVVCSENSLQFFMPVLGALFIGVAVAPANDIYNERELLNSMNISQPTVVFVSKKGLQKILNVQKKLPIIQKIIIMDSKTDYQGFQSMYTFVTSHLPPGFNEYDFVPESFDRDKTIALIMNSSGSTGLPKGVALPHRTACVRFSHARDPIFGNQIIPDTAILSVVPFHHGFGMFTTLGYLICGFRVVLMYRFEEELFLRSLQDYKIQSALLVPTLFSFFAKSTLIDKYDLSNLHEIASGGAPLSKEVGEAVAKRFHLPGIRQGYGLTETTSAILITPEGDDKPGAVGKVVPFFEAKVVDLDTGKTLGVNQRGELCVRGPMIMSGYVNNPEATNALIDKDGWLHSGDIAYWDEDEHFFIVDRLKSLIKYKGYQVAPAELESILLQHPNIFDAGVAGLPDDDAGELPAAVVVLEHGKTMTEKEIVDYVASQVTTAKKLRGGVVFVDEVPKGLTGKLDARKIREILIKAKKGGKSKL

c1ccc2c(c1)Sc1ccccc1N2CCN1CCCC1
inactive: ratio activity, negative = inhibition [1] -1.68%

CN1C(=O)C[C@@H](C(=O)N[C@@H](Cc2cnc[nH]2)C(=O)N2CCC[C@H]2C(N)=O)NC1=O
inactive: Potency [2] | Potency [3] | Potency [4] | ratio activity, negative = inhibition [1] -0.824%

C=CCN1CCCC1CNC(=O)c1cc(S(N)(=O)=O)cc(OC)c1OC (configuration not stated)
inactive: Potency [3] | Potency [4]

O=C(O)/C=C/c1ccccc1
inactive: Potency [2] | Potency [3] | Potency [4] | ratio activity, negative = inhibition [1] -0.672%

CCCCCCCCCCCC(=O)OCC(O)CO (configuration not stated)
inactive: Potency [3] | Potency [4] | ratio activity, negative = inhibition [1] 1%

NC(N)=NCC1COc2ccccc2O1 (configuration not stated)
inactive: Potency [2] | Potency [3] | Potency [4] | ratio activity, negative = inhibition [1] 2.65%

CC(C)(CO)[C@@H](O)C(=O)NCCC(=O)NCCSSCCNC(=O)CCNC(=O)[C@H](O)C(C)(C)CO
inactive: Potency [2] | Potency [3] | Potency [4] | ratio activity, negative = inhibition [1] 2.37%
